Data on seven sequences can be found in paper PMC7862700, “An all-to-all approach to the identification of sequence-specific readers for epigenetic DNA modifications on cytosine”.

Experiment in all cases: DAPPL (digital affinity profiling via proximity ligation, sequencing); 10 mM Tris-HCl pH 7.5, 50 mM NaCl, 1 mM DTT, 4% glycerol, room temperature, 30 min; GST-TFs on glutathione beads, 16-mer random dsDNA library, 0.1% formaldehyde crosslink after washing; high values mean tight binding
The target of one assay is T1, FEV (Homo sapiens, UniProt Q99581 1-238).
T1 sequence: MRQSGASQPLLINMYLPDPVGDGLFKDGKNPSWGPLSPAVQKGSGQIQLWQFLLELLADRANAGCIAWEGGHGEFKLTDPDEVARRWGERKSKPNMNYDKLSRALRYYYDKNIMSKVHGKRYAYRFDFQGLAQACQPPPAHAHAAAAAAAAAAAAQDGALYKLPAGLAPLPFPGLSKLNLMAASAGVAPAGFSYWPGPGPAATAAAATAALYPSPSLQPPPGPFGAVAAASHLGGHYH
To be noted: protein: recombinant; tags: N-terminal GST; dsDNA, one strand shown. The essentials: (§1)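 Beads coated with glutathione captured GST-fused human transcription factors that had been expressed in yeast, and the factors were then given DNA barcodes and pooled with a tag-only sample. The pools were incubated with 200 nmole of a random double-stranded 16-mer DNA library in Tris/NaCl/DTT/glycerol buffer for 30 min at room temperature, washed, crosslinked with 0.1% formaldehyde and proximity-ligated with BsaI/T4 ligase at 37 °C for 1 h. PCR amplification and Illumina NextSeq500 sequencing came last. Binding signal is each hexamer's read frequency for a factor divided by its frequency for the tag-only sample.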

In another assay the target is ETV5 (Homo sapiens, UniProt P41161 1-510). To be noted: protein: recombinant; tags: N-terminal GST; dsDNA, one strand shown. The essentials: as §1
ETV5, sequence (P41161 whole entry): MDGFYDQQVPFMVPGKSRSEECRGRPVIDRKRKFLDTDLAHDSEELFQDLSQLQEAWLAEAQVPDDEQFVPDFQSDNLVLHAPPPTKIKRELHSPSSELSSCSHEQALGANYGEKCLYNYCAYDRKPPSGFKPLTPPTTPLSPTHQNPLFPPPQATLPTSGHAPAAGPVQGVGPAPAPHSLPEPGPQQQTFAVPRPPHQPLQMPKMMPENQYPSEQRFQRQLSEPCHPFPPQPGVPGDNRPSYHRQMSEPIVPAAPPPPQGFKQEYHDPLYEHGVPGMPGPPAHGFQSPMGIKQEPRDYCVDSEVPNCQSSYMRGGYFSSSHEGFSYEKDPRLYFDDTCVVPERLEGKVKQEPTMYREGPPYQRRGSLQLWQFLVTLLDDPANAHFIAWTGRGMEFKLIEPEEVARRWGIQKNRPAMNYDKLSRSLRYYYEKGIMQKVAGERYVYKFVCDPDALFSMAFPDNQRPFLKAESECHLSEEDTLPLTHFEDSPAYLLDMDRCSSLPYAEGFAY
The target in another assay is HSF1 (Homo sapiens, UniProt Q00613 1-529). Conditions: protein: recombinant; tags: N-terminal GST; chain copies: 3; dsDNA, one strand shown. The essentials: as §1
HSF1, sequence (Q00613 whole entry): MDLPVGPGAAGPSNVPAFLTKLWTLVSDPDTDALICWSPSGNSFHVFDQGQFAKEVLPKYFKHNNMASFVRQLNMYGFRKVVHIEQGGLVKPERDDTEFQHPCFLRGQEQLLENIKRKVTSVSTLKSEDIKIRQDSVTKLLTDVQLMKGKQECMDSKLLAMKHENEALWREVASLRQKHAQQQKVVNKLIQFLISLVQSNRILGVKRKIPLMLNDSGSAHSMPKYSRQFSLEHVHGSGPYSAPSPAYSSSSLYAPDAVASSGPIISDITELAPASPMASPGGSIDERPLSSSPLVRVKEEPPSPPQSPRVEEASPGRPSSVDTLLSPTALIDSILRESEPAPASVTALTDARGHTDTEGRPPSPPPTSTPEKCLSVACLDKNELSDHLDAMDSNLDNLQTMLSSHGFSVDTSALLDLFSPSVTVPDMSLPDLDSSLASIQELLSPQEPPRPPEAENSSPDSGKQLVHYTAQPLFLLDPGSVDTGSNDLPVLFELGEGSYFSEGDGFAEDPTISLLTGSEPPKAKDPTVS
A further assay addresses T2, SPIC (Homo sapiens, UniProt Q8N5J4 1-248).
T2 sequence: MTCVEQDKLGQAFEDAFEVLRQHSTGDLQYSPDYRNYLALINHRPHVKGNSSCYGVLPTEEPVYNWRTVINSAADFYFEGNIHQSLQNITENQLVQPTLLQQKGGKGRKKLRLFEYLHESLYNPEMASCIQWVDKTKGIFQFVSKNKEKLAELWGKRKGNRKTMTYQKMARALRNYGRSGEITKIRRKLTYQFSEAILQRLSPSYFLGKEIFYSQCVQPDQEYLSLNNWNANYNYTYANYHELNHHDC
To be noted: protein: recombinant; tags: N-terminal GST; dsDNA, one strand shown. An outline of the steps: as §1

For another assay, the target named is ELF4 (Homo sapiens, UniProt Q99607 1-663). To be noted: protein: recombinant; tags: N-terminal GST; dsDNA, one strand shown. The essentials: as §1
ELF4, sequence (Q99607 whole entry): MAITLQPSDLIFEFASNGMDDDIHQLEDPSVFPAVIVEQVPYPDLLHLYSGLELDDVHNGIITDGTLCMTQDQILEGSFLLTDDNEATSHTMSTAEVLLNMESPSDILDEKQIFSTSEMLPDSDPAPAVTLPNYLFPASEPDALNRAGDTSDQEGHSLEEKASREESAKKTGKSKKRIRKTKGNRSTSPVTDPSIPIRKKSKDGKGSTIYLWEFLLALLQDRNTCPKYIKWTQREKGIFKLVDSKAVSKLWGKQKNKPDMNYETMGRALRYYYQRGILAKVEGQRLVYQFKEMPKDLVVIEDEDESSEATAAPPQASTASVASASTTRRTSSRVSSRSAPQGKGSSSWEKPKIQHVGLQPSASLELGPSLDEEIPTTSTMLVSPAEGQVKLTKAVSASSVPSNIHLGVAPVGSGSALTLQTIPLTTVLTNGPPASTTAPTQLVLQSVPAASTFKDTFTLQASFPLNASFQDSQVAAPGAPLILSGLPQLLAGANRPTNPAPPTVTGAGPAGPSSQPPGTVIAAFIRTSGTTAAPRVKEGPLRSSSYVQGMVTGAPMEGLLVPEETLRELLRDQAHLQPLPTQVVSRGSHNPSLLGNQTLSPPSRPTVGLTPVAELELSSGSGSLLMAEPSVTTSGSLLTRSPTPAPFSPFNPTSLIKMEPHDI
A further assay deals with T3, ELK4 (Homo sapiens, UniProt P28324-2 1-405).
T3 sequence: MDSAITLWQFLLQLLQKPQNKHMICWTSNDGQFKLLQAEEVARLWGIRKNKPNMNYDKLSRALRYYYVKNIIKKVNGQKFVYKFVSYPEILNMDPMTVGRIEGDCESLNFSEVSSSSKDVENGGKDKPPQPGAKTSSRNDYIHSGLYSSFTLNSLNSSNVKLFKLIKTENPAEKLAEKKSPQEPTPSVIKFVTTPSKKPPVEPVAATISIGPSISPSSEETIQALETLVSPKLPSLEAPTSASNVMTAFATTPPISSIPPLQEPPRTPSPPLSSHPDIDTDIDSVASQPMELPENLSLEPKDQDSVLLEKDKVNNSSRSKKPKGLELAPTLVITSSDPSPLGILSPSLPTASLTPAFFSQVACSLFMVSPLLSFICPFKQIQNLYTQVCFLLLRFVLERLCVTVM
Conditions: protein: recombinant; tags: N-terminal GST; dsDNA, one strand shown. An outline of the steps: as §1

The target of a further assay is T4, ETV2 (Homo sapiens, UniProt O00321 1-342).
T4 sequence: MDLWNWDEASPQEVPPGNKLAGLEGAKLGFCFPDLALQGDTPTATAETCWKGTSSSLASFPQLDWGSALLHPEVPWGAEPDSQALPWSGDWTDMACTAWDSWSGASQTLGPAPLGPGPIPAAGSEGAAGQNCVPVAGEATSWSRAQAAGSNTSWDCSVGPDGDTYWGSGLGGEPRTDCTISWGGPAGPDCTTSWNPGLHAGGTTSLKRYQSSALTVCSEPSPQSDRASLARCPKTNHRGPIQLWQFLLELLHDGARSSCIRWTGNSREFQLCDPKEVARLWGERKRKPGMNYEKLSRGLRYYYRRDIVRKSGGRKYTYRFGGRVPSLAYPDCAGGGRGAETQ
To be noted: protein: recombinant; tags: N-terminal GST; dsDNA, one strand shown. An outline of the steps: as §1

In a further assay the target is T5, ELF3 (Homo sapiens, UniProt P78545 1-371).
T5 sequence: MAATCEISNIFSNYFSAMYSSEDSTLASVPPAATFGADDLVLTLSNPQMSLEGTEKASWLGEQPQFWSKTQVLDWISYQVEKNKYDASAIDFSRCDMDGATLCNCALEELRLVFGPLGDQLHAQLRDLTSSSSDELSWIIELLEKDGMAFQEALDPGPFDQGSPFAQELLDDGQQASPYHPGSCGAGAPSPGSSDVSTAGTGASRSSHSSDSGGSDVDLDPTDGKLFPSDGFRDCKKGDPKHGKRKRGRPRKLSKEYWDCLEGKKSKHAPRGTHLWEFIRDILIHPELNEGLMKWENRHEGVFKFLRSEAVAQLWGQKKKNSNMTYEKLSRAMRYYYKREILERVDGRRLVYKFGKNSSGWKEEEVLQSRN
Conditions: protein: recombinant; tags: N-terminal GST; dsDNA, one strand shown. An outline of the steps: as §1

In the next assay the target is CRX (Homo sapiens, UniProt O43186 1-299). To be noted: protein: recombinant; tags: N-terminal GST; dsDNA, one strand shown. The essentials: as §1
CRX, sequence (O43186 whole entry): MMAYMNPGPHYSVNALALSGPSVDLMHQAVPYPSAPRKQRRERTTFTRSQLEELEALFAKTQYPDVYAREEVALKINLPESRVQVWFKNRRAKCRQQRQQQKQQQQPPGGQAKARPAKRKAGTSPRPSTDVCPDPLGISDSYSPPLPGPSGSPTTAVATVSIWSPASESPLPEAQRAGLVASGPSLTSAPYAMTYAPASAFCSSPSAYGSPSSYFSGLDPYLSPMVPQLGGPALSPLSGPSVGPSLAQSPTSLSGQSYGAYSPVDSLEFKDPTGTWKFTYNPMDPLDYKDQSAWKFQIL
The next assay concerns the target ETV1 (Homo sapiens, UniProt P50549 1-477). To be noted: protein: recombinant; tags: N-terminal GST; dsDNA, one strand shown. An outline of the steps: as §1

ETV1, sequence (P50549 whole entry): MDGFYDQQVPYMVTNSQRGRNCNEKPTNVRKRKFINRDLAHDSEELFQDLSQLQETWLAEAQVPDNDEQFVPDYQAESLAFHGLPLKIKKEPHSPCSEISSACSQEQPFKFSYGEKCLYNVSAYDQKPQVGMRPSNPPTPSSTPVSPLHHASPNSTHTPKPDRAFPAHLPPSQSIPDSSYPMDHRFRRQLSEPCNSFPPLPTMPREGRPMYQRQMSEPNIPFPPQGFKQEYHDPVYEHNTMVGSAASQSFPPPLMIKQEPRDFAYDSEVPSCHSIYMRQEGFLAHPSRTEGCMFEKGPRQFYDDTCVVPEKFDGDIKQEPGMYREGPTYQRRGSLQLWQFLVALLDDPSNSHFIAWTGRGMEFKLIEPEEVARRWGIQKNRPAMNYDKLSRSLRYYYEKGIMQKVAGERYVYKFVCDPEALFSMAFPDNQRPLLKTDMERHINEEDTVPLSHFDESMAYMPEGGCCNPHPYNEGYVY

In the case of GTAAAA, the binding signal was 1.07 fold enrichment (6-mer frequency, TF over GST control) in the assay with FEV; 1.19 fold enrichment (6-mer frequency, TF over GST control) in the assay with ETV5; 1.11 fold enrichment (6-mer frequency, TF over GST control) with HSF1; 1.13 fold enrichment (6-mer frequency, TF over GST control) with SPIC; 1.14 fold enrichment (6-mer frequency, TF over GST control) with ELF4; 1.02 fold enrichment (6-mer frequency, TF over GST control) with ELK4. Also, the binding signal in the assay with ETV2 was 1.21 fold enrichment (6-mer frequency, TF over GST control); in the assay with ELF3, 1.13 fold enrichment (6-mer frequency, TF over GST control); with CRX it was 1.03 fold enrichment (6-mer frequency, TF over GST control); with ETV1, 1.06 fold enrichment (6-mer frequency, TF over GST control).

As for ACAATT, the binding signal in the assay with FEV is 1.27 fold enrichment (6-mer frequency, TF over GST control); with ETV5, 1.33 fold enrichment (6-mer frequency, TF over GST control); with HSF1, 1.18 fold enrichment (6-mer frequency, TF over GST control); with SPIC, 1.17 fold enrichment (6-mer frequency, TF over GST control); in the assay with ELF4, 1.25 fold enrichment (6-mer frequency, TF over GST control); with ELK4, 1.26 fold enrichment (6-mer frequency, TF over GST control). Also, the binding signal with ETV2 was 1.29 fold enrichment (6-mer frequency, TF over GST control); with ELF3, 1.35 fold enrichment (6-mer frequency, TF over GST control); with CRX, 1.13 fold enrichment (6-mer frequency, TF over GST control); with ETV1, 1.24 fold enrichment (6-mer frequency, TF over GST control).

As to CCGGAT, the binding signal is 7.2 fold enrichment (6-mer frequency, TF over GST control) with FEV; 3.55 fold enrichment (6-mer frequency, TF over GST control) with ETV5; 1.63 fold enrichment (6-mer frequency, TF over GST control) in the assay with HSF1; 2.66 fold enrichment (6-mer frequency, TF over GST control) with SPIC; 2.75 fold enrichment (6-mer frequency, TF over GST control) in the assay with ELF4; 2.74 fold enrichment (6-mer frequency, TF over GST control) in the assay with ELK4. In addition, the binding signal was 2.89 fold enrichment (6-mer frequency, TF over GST control) in the assay with ETV2; 3.19 fold enrichment (6-mer frequency, TF over GST control) in the assay with ELF3; 2.03 fold enrichment (6-mer frequency, TF over GST control) in the assay with CRX; 3.5 fold enrichment (6-mer frequency, TF over GST control) in the assay with ETV1.

On to CAAAAA, for which the binding signal is 1.2 fold enrichment (6-mer frequency, TF over GST control) with FEV; 1.15 fold enrichment (6-mer frequency, TF over GST control) with ETV5; 1.08 fold enrichment (6-mer frequency, TF over GST control) with HSF1; 1.01 fold enrichment (6-mer frequency, TF over GST control) with SPIC; 1.18 fold enrichment (6-mer frequency, TF over GST control) with ELF4; 1.13 fold enrichment (6-mer frequency, TF over GST control) in the assay with ELK4. The binding signal in the assay with ETV2 was 1.17 fold enrichment (6-mer frequency, TF over GST control); with ELF3 it was 1.12 fold enrichment (6-mer frequency, TF over GST control); in the assay with CRX, 1.02 fold enrichment (6-mer frequency, TF over GST control); with ETV1, 1.22 fold enrichment (6-mer frequency, TF over GST control).

For the sequence ACTAAT, the binding signal with FEV is 1.19 fold enrichment (6-mer frequency, TF over GST control); with ETV5, 1.3 fold enrichment (6-mer frequency, TF over GST control); with HSF1, 1.81 fold enrichment (6-mer frequency, TF over GST control); with SPIC, 1.46 fold enrichment (6-mer frequency, TF over GST control); with ELF4 it was 1.36 fold enrichment (6-mer frequency, TF over GST control); with ELK4, 1.24 fold enrichment (6-mer frequency, TF over GST control). In addition, the binding signal with ETV2 was 1.38 fold enrichment (6-mer frequency, TF over GST control); in the assay with ELF3 it was 1.33 fold enrichment (6-mer frequency, TF over GST control); with CRX, 2.71 fold enrichment (6-mer frequency, TF over GST control); in the assay with ETV1, 1.3 fold enrichment (6-mer frequency, TF over GST control).

Turning to CTCTCT, the binding signal is 1.67 fold enrichment (6-mer frequency, TF over GST control) with FEV; 1.57 fold enrichment (6-mer frequency, TF over GST control) with ETV5; 1.69 fold enrichment (6-mer frequency, TF over GST control) in the assay with HSF1; 1.77 fold enrichment (6-mer frequency, TF over GST control) with SPIC; 1.74 fold enrichment (6-mer frequency, TF over GST control) with ELF4; 1.74 fold enrichment (6-mer frequency, TF over GST control) in the assay with ELK4. Besides, the binding signal with ETV2 was 1.63 fold enrichment (6-mer frequency, TF over GST control); with ELF3, 1.58 fold enrichment (6-mer frequency, TF over GST control); with CRX it was 1.5 fold enrichment (6-mer frequency, TF over GST control); with ETV1, 1.49 fold enrichment (6-mer frequency, TF over GST control).

On to TCGATC, for which the binding signal was 1.09 fold enrichment (6-mer frequency, TF over GST control) with FEV; 1.19 fold enrichment (6-mer frequency, TF over GST control) in the assay with ETV5; 1.54 fold enrichment (6-mer frequency, TF over GST control) in the assay with HSF1; 1.1 fold enrichment (6-mer frequency, TF over GST control) with SPIC; 1.14 fold enrichment (6-mer frequency, TF over GST control) in the assay with ELF4; 1.15 fold enrichment (6-mer frequency, TF over GST control) with ELK4. In addition, the binding signal in the assay with ETV2 is 1.06 fold enrichment (6-mer frequency, TF over GST control); with ELF3 it was 1.17 fold enrichment (6-mer frequency, TF over GST control); with CRX, 1.23 fold enrichment (6-mer frequency, TF over GST control); with ETV1, 1.16 fold enrichment (6-mer frequency, TF over GST control).
